An excerpt weighted towards active compounds, which were near 14% of everything screened.
Pf growth 48h: P. falciparum growth inhibition at 48 hours (one generation). Potency, µM (series often up to 28.7 µM), for the others: at the highest dose activity change, negative = inhibition, usual class: inhibitors. AID 504832. 310,000 compounds, 5.9% hits. P. falciparum luciferase growth in erythrocytes, 48 h; note: potency is the fitted concentration of half-maximal effect
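Luminescence readout; reporter = integrated firefly luciferase in P. falciparum. RBC culture at 2% hematocrit, 0.1% parasitemia final, 37 C/5% CO2; decreased signal taken as growth inhibition.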
HCV inh: inhibitors of hepatitis C virus infection | Huh7.5.1 HCVcc-Cre infection, luciferase reporter, 44 h | Potency, µM (top dose mostly 41.8 µM), inactives show top-dose activity change, negative = inhibition, actives largely listed as inhibitors | 340,000 compounds, 3.4% hits | AID 651820; note: potency is the fitted concentration of half-maximal effect
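Luciferase read-out (15 sec integration) after a 15 min room-temperature substrate step quantifies HCVcc-Cre infection. Cells, 1,000 per well, had compound added 4 h post-plating, then virus at ~0.5 moi, and were cultured 44 h.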
Marburg entry inh: Marburg virus entry inhibition | 300,000 compounds, 1.8% hits | Potency, µM (titrated, usually from 37.8 µM), for inactives: at the highest dose activity change, negative = inhibition, hits mostly inhibitors | Marburg virus pseudotyped entry inhibition, cell reporter; calls by dose curve; tested in HEK293 cells; note: potency is the fitted concentration of half-maximal effect
Lassa entry inh: blocks Lassa virus binding to or entry into cells; Lassa virus pseudotype entry inhibition, cell reporter; Potency, µM (top dose mostly 37.9 µM), for inactives: top-dose activity change, negative = inhibition, hits mostly inhibitors; 300,000 compounds, 1.2% hits; AID 540256; calls by dose curve; tested in HEK293 cells; note: potency is the fitted concentration of half-maximal effect; nearly all actives have a fitted effect of over 50% in size
HCMV inh: inhibitors of human cytomegalovirus; HFF cells, HCMV-luciferase reporter, 72 h; hits give low values; 410,000 compounds, 4.5% hits; activity change, negative = inhibition, % at 57.5 µM; in the data active = activity change below about -60%; inconclusive = no clear call, values can overlap the other calls; inactive = above about -39%
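Cell-based, HFFs, 1000 cells/well, 16 h 37C; cpds in DMSO + HCMV-luc, MOI 1 PFU/cell; 72 h 37C; OneGlo luminescence after 5 min RT; norm. to buffer vs Salinomycin 10uM.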
Pf growth 96h: P. falciparum growth inhibition at 96 hours. 320,000 compounds, 6.9% hits. Potency, µM (doses to about 28.7 µM), for inactives: at the highest dose activity change, negative = inhibition, hits mostly inhibitors. P. falciparum luciferase reporter growth, 96 h; note: potency is the fitted concentration of half-maximal effect
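Infected RBCs, 2% Hct / 0.05% parasitemia final; luciferase-reporter P. falciparum; cpd 96 h, 37 C, 5% CO2; luciferase detection reagent; luminescence.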
* hit, by the source's call; u = inconclusive; x = no result given; [ ] = another dose, or the depositor's remark. Unless noted, calls come from the whole dose curve; as a rule, active = well fitted inhibition curve with a large enough effect; inconclusive = small, poorly fitted or top-dose-only effect, or another doubt; inactive = no such curve, though single readings can be large or run the other way. % is set by controls: 0 for no effect and ±100 for the full control effect.

SMILES | Pf growth 48h | HCV inh | Marburg entry inh | Lassa entry inh | HCMV inh | Pf growth 96h
COc1ccc(OC)c(-c2nc(C(=O)NC3CCN(Cc4ccccc4)CC3)cc3c2[nH]c2ccccc23)c1 | 8.3µM* | 6.3µM* | x | x | 25 | 3.7µM*
CCS(=O)(=O)N1CCc2cc(C(=O)N3CCN(c4cccc(C(F)(F)F)c4)CC3)ccc21 | x | x | u | -15%[46.1 µM] | -32 | x
O=C(O)c1ccccc1Nc1cc(Cl)c2nonc2c1[N+](=O)[O-] | 15% | 14% | 7%[46.1 µM] | 13%[46.1 µM] | 4 | 3%
COc1ccc(N(CC(=O)NCc2ccccc2C)S(=O)(=O)c2ccc(C)cc2)cc1OC | u | -8% | 3% | -10% | -19 | 48%
Cc1ccc(CN(C(=O)c2cc(=O)c3cc(Cl)c(C)cc3o2)C2CCS(=O)(=O)C2)cc1 (stereo not drawn) | u | 9% | 5% | u | 13 | 4.7µM*
Cc1ccc(-n2nc3c(=O)n(CCCC(=O)NCc4ccc(Cl)cc4)nc(C)c3c2C)cc1 | u | 26% | x | x | -23 | 2%
CN1C[C@@H]2C(c3ccc(C(F)(F)F)cc3)C3(c4cccnc4)CC2(C3)[C@H]1c1ccccc1 (stereo partly drawn) | 2.3µM* | 21% | x | x | -13 | 2.9µM*
COC(=O)c1ccc(NC(=O)COc2cccc3c2OC(C)(C)C3)cc1 | -5% | u | -18% | -9%[46.1 µM] | -4 | 1%
Cc1ccc(NC(=O)c2cc(-c3ccc(C)o3)nc3ccccc23)cc1 | u | -9% | -20% | 13% | 18 | -32%
O=c1cc(CN2CCN(c3cccc(Cl)c3)CC2)c2cc(O)c(-c3ccccc3)cc2o1 | 2.1µM* | 21% | -3% | 4% | 2 | u
COC(=O)c1cc(C)nc2c1c(=O)nc(SCc1cccc(C)c1)n2C1CC1 | x | x | x | 16%[46.1 µM] | 27 | x
N#Cc1cccc(NC(=O)c2cc3c(s2)-c2ccc(Cl)cc2SC3)c1 | x | x | 29%[46.1 µM] | 2%[46.1 µM] | u | x
COc1ccc(C(=O)/C=C/C(=O)N(Cc2ccccc2OC)C(C(=O)NC2CCCCC2)c2ccncc2)c(O)c1 (stereo not drawn) | 12µM* | u | u | u | u | 10%
CCOC(=O)[C@]12CCCC=C1N(Cc1cccc3ccccc13)C(=O)[C@H](CC(=O)NCCc1ccccc1OC)C2 | x | x | x | x | 20 | x
CCc1ccc(/C(C)=N/NC(=O)c2ccccn2)cc1 | 75% | -2% | x | x | 14 | u
O=C1Nc2ccc(S(=O)(=O)NCc3ccccn3)c3cccc1c23 | x | 8% | 2% | 18% | 87 | 10µM*
C[C@]12CCC3C(CCC4=CC(O)CC[C@@]43/C=N/O)C1(O)CCC2C1=CC(=O)OC1 (stereo partly drawn) | -11% | 2.2µM* | u | u | -96* | -13%
Cc1nc(N)sc1C(=O)N/N=C/c1c[nH]c2ccccc12 | x | -22% | 2.9µM* | 10% | 62 | -3%
CC(C)COc1ccc(C/C(N)=N/n2cnnc2)cc1 | 3% | 14µM* | 1µM* | u | -94* | 20%
CC(=O)Nc1ccc(C(=O)Nc2ccc3c(c2)N(C2CCCC2)C(=O)c2ccccc2S3)cc1 | x | x | x | 6.3µM* | -83* | x
CC(C)C[C@H]1CNC(=S)N1C[C@H]1CCCN1C[C@H](CC(C)C)N1C[C@H](Cc2ccc(O)cc2)N(CCc2ccccc2)C1=S | x | x | x | x | -95* | x
CC(C)C[C@@]12C(=O)N(c3cccc(F)c3)C(=O)N1[C@H](c1ccc(Br)cc1)[C@@H]1C(=O)N(C(C)(C)C)C(=O)[C@@H]12 | 13µM* | -2% | x | x | -6 | 5.2µM*
COc1ccc(C(O)c2ncc(-c3cccc(C(F)(F)F)c3)[nH]2)cc1 (stereo not drawn) | x | x | x | x | -15 | x
CCc1nccn1S(=O)(=O)c1ccccc1[N+](=O)[O-] | -19% | 6% | x | x | 1 | -6%
COc1cc(/C=N/NC(=S)Nc2cccc(S(=O)(=O)N(C)C)c2)cc(OC)c1O | -30% | -9% | 20% | -1% | 0 | 12µM*
SMILES | Pf growth 48h | HCV inh | Marburg entry inh | Lassa entry inh | HCMV inh | Pf growth 96h
CSc1cc(SC)ncn1 | x | 1% | 12% | 4% | -15 | x
CCc1ccc(-n2nc(C)c3c(C)cc(=O)n(Cc4nc(-c5ccccc5)oc4C)c32)cc1 | x | x | x | -2%[46.1 µM] | 57 | x
COCCNc1nc(C)cc(-c2cc(-c3ccc(Cl)cc3)on2)n1 | 46% | -12% | x | x | -7 | 26%
CN1CCN(S(=O)(=O)c2ccc(Cl)cc2)CC1 | -20% | 14% | 11% | 9%[46.1 µM] | -10 | 1.9µM*
CCN1C(=O)CCN(C2CCCC2)c2nc(Nc3ccc(C(=O)NC4CCN(C)CC4)cc3OC)ncc21 | x | 29%[8.37 µM] | x | x | -73* | x
Cc1ccn2c(Nc3ccc4c(c3)OCCO4)c(-c3ccccc3O)nc2c1 | x | x | 5%[46.1 µM] | -7%[46.1 µM] | 13 | x
Nc1nc(COC(=O)CCC(=O)c2ccccc2)nc(Nc2ccccc2)n1 | -6% | -10% | 6%[46.1 µM] | 20% | 5 | u
CC1=CC(C)C2COC(c3ccc[n+](C)c3)C1C2C (stereo not drawn) | 15µM* | 34% | 41% | 3% | u | u
Cc1ccc2c(c1)c(=O)c1ccccc1n2CCCC(=O)Nc1ccc(C)c(C)c1 | x | x | x | u | -61* | x
C[C@H](CO)N1C[C@H](C)[C@H](CN(C)C(=O)C2CC2)OCc2cnnn2CCCC1=O | x | x | x | x | 14 | x
O=C(NC1CCCCC1)C(c1cccs1)N(CCCN1CCOCC1)C(=O)c1ccc(-c2ccccc2)[nH]1 (stereo not drawn) | 1.7µM* | u | u | -18% | -5 | 3%
O=C(CSc1nc2c([nH]c3ccccc32)c(=O)n1-c1ccccc1F)Nc1ccccc1C(F)(F)F | x | x | x | u | -89* | x
Cn1c(=O)c2c(SCC(=O)N3CCc4ccccc43)nc(-c3ccccc3Cl)nc2n(C)c1=O | x | x | x | -8%[46.1 µM] | 13 | x
CN1OC(C)(CC(=O)Nc2ccccc2)N=C1c1ccccc1 (stereo not drawn) | x | x | x | x | -27 | x
CCC(C(=O)NC1CCCCC1)N(Cc1cccs1)C(=O)CCC(=O)Nc1cc(C)on1 (stereo not drawn) | u | 11µM* | u | u | -11 | 5%
Cn1c2ccccc2c(=O)c2c(=O)n(C3CCCCC3)c(-c3ccco3)nc21 | 4.7µM* | u | u | 4% | -63* | 4.1µM*
CC(=O)c1c(N2CCN(C)CC2)[nH]c(-c2ccccc2)nc1=S | 1.7µM* | -3% | u | 3% | 12 | 116%
NCCCC(N)CC(=O)NCC1NC(=O)C(CO)NC(=O)C(N)CNC(=O)C(C2CCN=C(N)N2)NC(=O)/C(=C/NC(N)=O)NC1=O (stereo not drawn) | 1% | x | x | x | x | -20%
Cc1ccc(Sc2ncnc(N)c2[N+](=O)[O-])cc1 | u | -1% | -42% | 0% | -17 | 0%
O=C(c1ccc(C#CC2(O)CCCCC2)cc1)N1CCN(Cc2ccccc2)CC1 | u | 4% | u | -22% | 17 | 10µM*
O=C(CF)N(O)c1ccc(C=Cc2ccccc2)cc1 | x | u | 1µM* | 1.1µM* | -79* | x
Cc1cccc(C)c1NC(=O)C1(C)CSCC(=O)N1Cc1cccc(C(F)(F)F)c1 (stereo not drawn) | x | x | x | x | -1 | x
C=C1CC(C)OC(c2ccccc2OCC(O)CN2CCCCC2)C1 (stereo not drawn) | 15µM* | -20% | u | -25% | 6 | 18%

High-throughput results from PubChem BioAssay.
